Data reported in PubChem BioAssay (EPA / NIEHS).
Several values for one entry are separate records, joined by “and”; a condition that tells them apart may be missing. Identical values can stand only once. Results filed as inconclusive are left out. A structure can be active in one record and inactive in another. Activity calls are given as the source filed them. How the source made its calls, unless noted: active means hit-call score of the fitted dose curve at least 0.9, where 1 is the maximum; inconclusive means response in the unintended direction; inactive means score below 0.9.

Experiments:
[1] = target: Cellular tumor antigen p53 (Homo sapiens) (UniProt P04637); experiment: TOX21_p53_BLA_p2_ratio: Tox21 HCT-116 p53 Agonism Beta-lactamase Assay, Ratio, Phase 2 (AID 2283592)
Outline: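 In this cell-based reporter format, HCT116 cells were dosed with chemicals delivered from DMSO by 217-fold dilution and incubated 16 h at 37C. Emission at 460 and 530 nm after 2 h CCF4-AM loading provided the ratio, fitted upward versus DMSO.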

[2] = TOX21_p53_BLA_p3_viability: Viability Assessment in the Tox21 HCT-116 p53 Agonism Beta-lactamase Assay, Phase 3 (AID 2283593);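 further: cells exposed to compound for 16 h before reading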
Outline: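 HCT116 cells, 4000/well, dosed 5 h after plating by pin transfer (217-fold dilution from DMSO stock) and incubated 16 h at 37C, 5% CO2. Viability read as ATP luminescence with CellTiter-Glo after 30 min at room temperature.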

[3] = target: Cellular tumor antigen p53 (Homo sapiens) (UniProt P04637); experiment: TOX21_p53_BLA_p3_ratio: Tox21 HCT-116 p53 Agonism Beta-lactamase Assay, Ratio, Phase 3 (AID 2283596)
Outline: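 HCT116 p53-bla cells (4000/well) given compound in DMSO (217-fold dilution) after 5 h, incubated 16 h at 37C. CCF4-AM substrate 2 h at room temperature; 460/530 nm emission ratio, gain fitted against DMSO.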

[4] = TOX21_p53_BLA_p4_viability: Viability Assessment in the Tox21 HCT-116 p53 Agonism Beta-lactamase Assay, Phase 4 (AID 2283597);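 further: hits lower the luminescence signal meaning cytotoxicity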
Outline: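 We seeded HCT116 p53 reporter cells at 4000/well and waited 5 h. We then added compounds in DMSO at a 217-fold dilution and incubated for 16 h. Viability was read as CellTiter-Glo luminescence after 30 min at RT.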

[5] = target: Cellular tumor antigen p53 (Homo sapiens) (UniProt P04637); experiment: TOX21_p53_BLA_p5_ratio: Tox21 HCT-116 p53 Agonism Beta-lactamase Assay, Ratio, Phase 5 (AID 2283599)
Outline: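 HCT-116 p53-bla cells (4000/well) plated 5 h, dosed with compound (217-fold DMSO dilution) for 16 h at 37 C; CCF4-AM substrate 2 h at room temperature. Activity is the 460/530 nm emission ratio (405 nm excitation), fitted in gain-of-signal direction versus DMSO.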

[6] = TOX21_p53_BLA_p5_viability: Viability Assessment in the Tox21 HCT-116 p53 Agonism Beta-lactamase Assay, Phase 5 (AID 2283600)
Outline: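 Compounds, pinned from DMSO at 217-fold dilution, were left on the cells for 16 h. The viability endpoint was ATP content measured by CellTiter-Glo luminescence, where falling signal reflects cytotoxicity.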

[7] = target: Cellular tumor antigen p53 (Homo sapiens) (UniProt P04637); experiment: TOX21_p53_BLA_p4_ratio: Tox21 HCT-116 p53 Agonism Beta-lactamase Assay, Ratio, Phase 4 (AID 2283601)
Outline: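 HCT-116 p53 beta-lactamase reporter cells (4000/well) preincubated 5 h, then compound (217-fold dilution of DMSO stock) for 16 h at 37C. CCF4-AM substrate added 2 h at room temperature; 460/530 nm emission ratio fitted upward versus DMSO.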

[8] = CCTE_Harrill_HTTr_Viability_MCF7: CCTE's 6-hour Cell Viability Assessment for the High-Throughput Transcriptomics (HTTr) Platform, in MCF-7 cells cultured in DMEM + 10% fetal bovine serum, Harrill Lab (AID 2284010; active means hit-call score of the fitted dose curve at least 0.9, where 1 is the maximum; inactive means score below 0.9)
Outline: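 Membrane integrity was scored by high-content imaging of propidium iodide dye exclusion after a 6 h exposure across an eight-point dilution series. Data were fitted bidirectionally relative to DMSO as negative control and baseline.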

[9] = CCTE_Harrill_HTTr_Apoptosis_MCF7: CCTE's 6-hour Apoptosis Assessment for the High-Throughput Transcriptomics (HTTr) Platform, in MCF-7 cells cultured in DMEM + 10% fetal bovine serum, Harrill Lab (AID 2284011; active means hit-call score of the fitted dose curve at least 0.9, where 1 is the maximum; inactive means score below 0.9)
Outline: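 Read-out: CellEvent Caspase 3/7 Green signal by high content imaging, gain-of-signal indicating apoptosis. MCF-7 cells, DMEM + 10% FBS, eight-point dilution series, 6 h exposure. Curves fitted bidirectionally relative to DMSO negative control.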

[10] = CCTE_Harrill_HTTr_CellCount_MCF7: CCTE's Cell Proliferation Assessment for the High-Throughput Transcriptomics (HTTr) Platform, Harrill Lab (AID 2284012);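 further: cells exposed to compound for six hours; intended direction is loss of nuclei count meaning fewer cells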
Outline: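 MCF-7 cells were exposed for 6 h to an eight-point dilution series; Hoechst-labeled nuclei were counted by high content imaging. Curves were fitted bidirectionally against DMSO as negative control and baseline, with signal loss indicating reduced cell count.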

Measured: AC50

Cellular tumor antigen p53 (Homo sapiens), sequence (P04637 whole entry, looked up): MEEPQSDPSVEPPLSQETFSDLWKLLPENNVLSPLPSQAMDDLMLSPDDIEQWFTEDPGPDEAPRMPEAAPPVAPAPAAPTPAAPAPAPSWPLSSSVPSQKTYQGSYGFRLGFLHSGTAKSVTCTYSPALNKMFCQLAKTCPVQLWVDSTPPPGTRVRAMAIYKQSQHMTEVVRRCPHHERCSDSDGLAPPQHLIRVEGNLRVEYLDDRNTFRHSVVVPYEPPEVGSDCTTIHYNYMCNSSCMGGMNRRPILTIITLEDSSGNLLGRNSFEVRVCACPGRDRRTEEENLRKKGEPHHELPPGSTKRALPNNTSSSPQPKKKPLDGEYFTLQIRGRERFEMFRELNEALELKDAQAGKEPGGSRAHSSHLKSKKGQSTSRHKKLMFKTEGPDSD

CCOC(=O)c1c(N)sc2c1CCN(Cc1ccccc1)C2
inactive: [1] | [2] | [3] | [4] | [5] | [6] | [7]

COC(=O)[C@@H]1[C@H]2C[C@H]3c4[nH]c5ccccc5c4CCN3C[C@@H]2CC[C@@H]1O
inactive: [1] | [2] | [3] | [4] | [5] | [6] | [7]

CCCC(=O)N1CCCN(c2nc(N)c3cc(OC)c(OC)cc3n2)CC1
inactive: [1] | [2] | [3] | [4] | [5] | [6] | [7]

N[C@H](CC(=O)O)C(=O)O
inactive: [1] | [2] | [3] | [4] | [5] | [6] | [7]

Cc1cc2c(cc1S(N)(=O)=O)S(=O)(=O)CCC2
inactive: [1] | [2] | [3] | [4] | [5] | [6] | [7]

Cc1ccc(C(=O)C(C)CN2CCCCC2)cc1 (configuration not stated)
inactive: [1] | [2] | [3] | [4] | [5] | [6] | [7]

CC(C)(C)C(=O)OCOC(=O)[C@@H]1N2C(=O)[C@@H](N=CN3CCCCCC3)[C@H]2SC1(C)C
inactive: [1] | [2] | [3] | [4] | [5] | [6] | [7]

Cc1cccc(C)c1Nc1ncccc1C(=O)O
inactive: [2] | [3] | [4] | [5] | [6] | [7]
active: [1] 43.8 µM

C#CCOc1ccc2c(C)cc(=O)oc2c1
inactive: [1] | [2] | [3] | [4] | [5] | [6] | [7]

CC1(CN2CCC(n3c(=O)[nH]c4ccccc43)CC2)OCc2ccccc2-n2cccc21 (configuration not stated)
inactive: [1] | [2] | [3] | [5] | [6] | [7]
active: [4] 33.3 µM

CN[C@@H]1[C@@H](O[C@H]2O[C@H](CO)[C@@H](N)[C@H](O)[C@H]2O)O[C@H]2C[C@@H](N)[C@@H](O[C@H]3[C@H](O)[C@@H](O)[C@H](N)C[C@@H]3N)O[C@@H]2[C@@H]1O
inactive: [1] | [2] | [3] | [4] | [5] | [6] | [7]

O=C(O)c1nc(=O)[nH]c(=O)[nH]1
inactive: [1] | [2] | [3] | [4] | [5] | [6] | [7]

O=S(=O)(O)c1cc(I)c(O)c2ncccc12
inactive: [1] | [2] | [3] | [4] | [5] | [6] | [7]

O=C1OC(O)C(C(Cl)Cl)=C1Cl (configuration not stated)
inactive: [6] | [7]
active: [1] 13.2 µM | [2] 14.6 µM | [3] 13.3 µM | [4] 12.7 µM | [5] 25.6 µM

C[C@@H]1O[C@@H]1P(=O)(O)O
inactive: [1] | [2] | [3] | [4] | [5] | [6] | [7]

CCN(CC)CCNc1ccc(CO)c2sc3ccccc3c(=O)c12
inactive: [2] | [6]
active: [1] 16.2 µM | [3] 23.2 µM | [4] 33.2 µM | [5] 20.5 µM | [7] 14.3 µM

CCOc1ccccc1C(N)=O
inactive: [1] | [2] | [3] | [4] | [5] | [6] | [7]

CCCN1CCCC[C@H]1C(=O)Nc1c(C)cccc1C
inactive: [1] | [2] | [3] | [4] | [5] | [6] | [7]

CC12CCC(CC1=O)C2(C)C (configuration not stated)
inactive: [1] | [2] | [3] | [4] | [5] | [6] | [7]

CCCCCCCCCCCl
inactive: [1] | [2] | [3] | [4] | [5] | [6] | [7]

c1ccc2sc(SN3CCOCC3)nc2c1
inactive: [1] | [2] | [3] | [4] | [5] | [6] | [7]

CC(C)(C)NCC(O)c1ccc(O)c(CO)c1 (configuration not stated)
inactive: [1] | [2] | [3] | [4] | [5] | [6] | [7]

O=C(O)c1cc(O)c2c(c1)C(=O)c1cccc(O)c1C2=O
inactive: [1] | [2] | [3] | [4] | [5] | [6] | [7]

CCOC(=O)CS
inactive: [1] | [2] | [3] | [4] | [5] | [6] | [7]

CC(C)(C)NC[C@H](O)COc1nsnc1N1CCOCC1
inactive: [1] | [2] | [3] | [4] | [5] | [6] | [7] | [8] | [9] | [10]

Cc1cc(C2CCCCC2)n(O)c(=O)c1
inactive: [1] | [2] | [3] | [4] | [5] | [7]

CC(=O)[C@]1(O)Cc2c(O)c3c(c(O)c2[C@@H](O[C@H]2C[C@H](N)[C@H](O)[C@H](C)O2)C1)C(=O)c1c(O)cccc1C3=O
inactive: [2] | [4] | [5] | [6] | [7]
active: [1] 346 nM and 263 nM | [3] 222 nM and 212 nM | [7] 0.571 µM
